In the supplement of paper PMC10849652:
The full data set covers some 7,900 targets. This sample favours those with a hit. About 0.6% of all pairs of compound and target were hits.

compound: c1cn2cc(-c3ccc4cn[nH]c4c3)nc(Nc3ccc(N4CCOCC4)cc3)c2n1 [entospletinib]; assay: log2 fold change, soluble protein after heating vs DMSO (PISA); higher = thermal stabilisation; K562 cells, 10 uM, 30 min; active = over 0.2 and 3.5 SD of the protein, either way, in both replicates (recomputed)
How it was run: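 Thermal stability values are relative to control samples and come from duplicates. They are expressed as log2 fold changes. For measurement, K562 cells (2×10^6 cells/mL) received 10 μM compound for 30 min, and aliquots were heated for 3 min over 48°C-58°C, pooled, and extracted at 4°C in PBS with 0.5% NP-40. Soluble protein, the supernatant after 21,000xg for 90 min, was quantified by TMTpro 16plex LC-MS/MS with equalised channel sums.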

Sequence of UniProt O43395 (O43395 whole entry, looked up): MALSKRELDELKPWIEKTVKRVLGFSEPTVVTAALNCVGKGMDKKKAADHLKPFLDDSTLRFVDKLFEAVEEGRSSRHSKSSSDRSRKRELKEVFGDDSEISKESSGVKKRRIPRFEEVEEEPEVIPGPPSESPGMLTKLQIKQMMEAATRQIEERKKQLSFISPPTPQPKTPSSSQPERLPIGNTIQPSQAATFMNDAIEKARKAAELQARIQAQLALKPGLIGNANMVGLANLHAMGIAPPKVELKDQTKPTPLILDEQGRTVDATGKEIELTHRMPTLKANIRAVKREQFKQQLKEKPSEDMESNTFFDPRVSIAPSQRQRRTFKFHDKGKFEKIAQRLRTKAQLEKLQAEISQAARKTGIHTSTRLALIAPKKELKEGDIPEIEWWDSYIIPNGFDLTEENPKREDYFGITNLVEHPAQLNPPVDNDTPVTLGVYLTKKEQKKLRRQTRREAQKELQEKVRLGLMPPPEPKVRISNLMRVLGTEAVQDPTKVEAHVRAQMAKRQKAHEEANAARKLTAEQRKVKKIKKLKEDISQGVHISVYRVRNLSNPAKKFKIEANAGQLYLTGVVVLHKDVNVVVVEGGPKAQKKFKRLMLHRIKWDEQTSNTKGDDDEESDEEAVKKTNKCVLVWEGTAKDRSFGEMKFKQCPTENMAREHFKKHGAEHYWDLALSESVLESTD
Sequence of UniProt P51665 (P51665 whole entry, looked up): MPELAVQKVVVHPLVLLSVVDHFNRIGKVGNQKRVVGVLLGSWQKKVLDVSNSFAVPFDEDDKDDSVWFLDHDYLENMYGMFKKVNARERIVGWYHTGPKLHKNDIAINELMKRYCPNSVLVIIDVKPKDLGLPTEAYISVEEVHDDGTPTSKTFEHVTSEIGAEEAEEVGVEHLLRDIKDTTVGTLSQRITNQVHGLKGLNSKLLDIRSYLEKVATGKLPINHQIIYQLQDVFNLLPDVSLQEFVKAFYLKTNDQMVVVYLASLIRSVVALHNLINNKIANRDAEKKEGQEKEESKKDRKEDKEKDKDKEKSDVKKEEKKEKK
Sequence of UniProt P35227 (P35227 whole entry, looked up): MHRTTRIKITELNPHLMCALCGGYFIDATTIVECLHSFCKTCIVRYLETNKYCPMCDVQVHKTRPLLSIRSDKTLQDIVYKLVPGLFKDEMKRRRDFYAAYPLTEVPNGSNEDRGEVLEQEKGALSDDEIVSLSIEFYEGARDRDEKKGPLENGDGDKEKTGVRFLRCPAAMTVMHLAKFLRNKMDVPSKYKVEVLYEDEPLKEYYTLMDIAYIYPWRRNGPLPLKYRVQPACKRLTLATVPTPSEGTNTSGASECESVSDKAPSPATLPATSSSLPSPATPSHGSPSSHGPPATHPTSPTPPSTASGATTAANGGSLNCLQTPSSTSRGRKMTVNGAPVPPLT
Sequence of UniProt Q5JVF3 (Q5JVF3 whole entry, looked up): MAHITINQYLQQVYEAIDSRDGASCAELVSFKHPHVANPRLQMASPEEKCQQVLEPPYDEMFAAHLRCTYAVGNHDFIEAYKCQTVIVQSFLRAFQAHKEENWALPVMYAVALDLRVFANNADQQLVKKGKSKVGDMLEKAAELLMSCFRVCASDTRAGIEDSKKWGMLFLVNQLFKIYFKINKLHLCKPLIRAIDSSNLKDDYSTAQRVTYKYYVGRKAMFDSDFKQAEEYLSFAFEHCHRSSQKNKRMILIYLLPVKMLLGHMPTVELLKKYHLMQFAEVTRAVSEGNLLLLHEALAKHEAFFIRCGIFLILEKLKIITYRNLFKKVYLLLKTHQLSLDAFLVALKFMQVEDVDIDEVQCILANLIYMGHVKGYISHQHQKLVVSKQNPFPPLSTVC
Sequence of UniProt O15355 (O15355 whole entry, looked up): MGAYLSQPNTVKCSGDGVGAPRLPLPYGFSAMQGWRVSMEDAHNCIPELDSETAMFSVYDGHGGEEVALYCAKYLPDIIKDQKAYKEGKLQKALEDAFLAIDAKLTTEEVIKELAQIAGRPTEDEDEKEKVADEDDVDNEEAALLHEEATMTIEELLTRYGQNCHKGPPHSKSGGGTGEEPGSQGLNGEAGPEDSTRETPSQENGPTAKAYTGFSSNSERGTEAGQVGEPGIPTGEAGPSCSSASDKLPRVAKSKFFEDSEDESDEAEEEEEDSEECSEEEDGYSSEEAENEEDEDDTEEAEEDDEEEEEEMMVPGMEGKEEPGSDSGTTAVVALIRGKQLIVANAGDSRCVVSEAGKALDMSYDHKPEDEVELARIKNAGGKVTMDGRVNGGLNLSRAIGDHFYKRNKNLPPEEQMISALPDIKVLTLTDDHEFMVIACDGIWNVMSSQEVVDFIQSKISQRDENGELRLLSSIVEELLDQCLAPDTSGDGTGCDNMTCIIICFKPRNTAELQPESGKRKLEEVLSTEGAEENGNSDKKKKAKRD
Sequence of UniProt Q5JRX3 (Q5JRX3 whole entry, looked up): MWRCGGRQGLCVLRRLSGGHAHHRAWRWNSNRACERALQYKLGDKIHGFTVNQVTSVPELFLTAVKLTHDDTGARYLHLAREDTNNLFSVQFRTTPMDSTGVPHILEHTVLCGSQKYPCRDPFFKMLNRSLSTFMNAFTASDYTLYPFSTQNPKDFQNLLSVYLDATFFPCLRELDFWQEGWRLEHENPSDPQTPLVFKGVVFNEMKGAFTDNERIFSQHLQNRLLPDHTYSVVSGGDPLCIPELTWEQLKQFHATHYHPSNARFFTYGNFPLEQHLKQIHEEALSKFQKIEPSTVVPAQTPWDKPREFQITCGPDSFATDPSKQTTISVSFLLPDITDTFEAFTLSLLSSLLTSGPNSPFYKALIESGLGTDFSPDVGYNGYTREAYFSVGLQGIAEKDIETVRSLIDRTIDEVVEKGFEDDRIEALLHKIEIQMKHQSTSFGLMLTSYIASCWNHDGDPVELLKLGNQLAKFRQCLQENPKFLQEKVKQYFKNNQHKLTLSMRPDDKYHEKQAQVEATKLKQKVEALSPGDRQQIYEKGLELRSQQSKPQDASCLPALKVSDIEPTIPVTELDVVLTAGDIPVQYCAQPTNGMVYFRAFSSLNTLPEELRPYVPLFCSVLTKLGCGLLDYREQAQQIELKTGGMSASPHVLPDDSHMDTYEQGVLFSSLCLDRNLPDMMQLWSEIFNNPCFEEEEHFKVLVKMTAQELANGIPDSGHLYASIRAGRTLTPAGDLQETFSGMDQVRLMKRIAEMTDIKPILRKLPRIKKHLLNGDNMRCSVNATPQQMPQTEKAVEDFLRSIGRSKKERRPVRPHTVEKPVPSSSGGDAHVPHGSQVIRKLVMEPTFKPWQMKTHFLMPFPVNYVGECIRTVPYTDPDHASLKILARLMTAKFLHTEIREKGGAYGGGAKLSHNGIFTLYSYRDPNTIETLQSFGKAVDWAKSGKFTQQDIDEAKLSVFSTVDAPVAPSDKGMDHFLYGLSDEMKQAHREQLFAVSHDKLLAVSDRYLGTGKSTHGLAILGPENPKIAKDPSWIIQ
Sequence of UniProt P62195 (P62195 whole entry, looked up): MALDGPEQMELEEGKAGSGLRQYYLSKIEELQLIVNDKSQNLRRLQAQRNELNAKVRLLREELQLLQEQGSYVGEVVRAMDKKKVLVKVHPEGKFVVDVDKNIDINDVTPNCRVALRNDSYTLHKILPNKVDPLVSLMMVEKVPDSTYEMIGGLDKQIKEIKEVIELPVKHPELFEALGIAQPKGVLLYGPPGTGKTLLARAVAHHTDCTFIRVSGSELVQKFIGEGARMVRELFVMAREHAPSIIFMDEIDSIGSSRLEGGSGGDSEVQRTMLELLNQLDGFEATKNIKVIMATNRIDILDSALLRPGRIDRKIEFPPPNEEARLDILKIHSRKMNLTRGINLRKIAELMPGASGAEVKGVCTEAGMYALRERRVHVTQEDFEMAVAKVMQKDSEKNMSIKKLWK
Sequence of UniProt Q8N4L2 (Q8N4L2 whole entry, looked up): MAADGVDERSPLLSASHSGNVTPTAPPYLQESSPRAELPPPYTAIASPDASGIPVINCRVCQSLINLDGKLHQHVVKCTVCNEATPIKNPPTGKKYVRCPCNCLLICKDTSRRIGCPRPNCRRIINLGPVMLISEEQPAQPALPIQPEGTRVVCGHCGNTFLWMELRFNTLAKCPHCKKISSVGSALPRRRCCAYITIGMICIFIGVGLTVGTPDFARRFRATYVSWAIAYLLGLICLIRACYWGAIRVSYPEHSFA
Sequence of UniProt O75400 (O75400 whole entry, looked up): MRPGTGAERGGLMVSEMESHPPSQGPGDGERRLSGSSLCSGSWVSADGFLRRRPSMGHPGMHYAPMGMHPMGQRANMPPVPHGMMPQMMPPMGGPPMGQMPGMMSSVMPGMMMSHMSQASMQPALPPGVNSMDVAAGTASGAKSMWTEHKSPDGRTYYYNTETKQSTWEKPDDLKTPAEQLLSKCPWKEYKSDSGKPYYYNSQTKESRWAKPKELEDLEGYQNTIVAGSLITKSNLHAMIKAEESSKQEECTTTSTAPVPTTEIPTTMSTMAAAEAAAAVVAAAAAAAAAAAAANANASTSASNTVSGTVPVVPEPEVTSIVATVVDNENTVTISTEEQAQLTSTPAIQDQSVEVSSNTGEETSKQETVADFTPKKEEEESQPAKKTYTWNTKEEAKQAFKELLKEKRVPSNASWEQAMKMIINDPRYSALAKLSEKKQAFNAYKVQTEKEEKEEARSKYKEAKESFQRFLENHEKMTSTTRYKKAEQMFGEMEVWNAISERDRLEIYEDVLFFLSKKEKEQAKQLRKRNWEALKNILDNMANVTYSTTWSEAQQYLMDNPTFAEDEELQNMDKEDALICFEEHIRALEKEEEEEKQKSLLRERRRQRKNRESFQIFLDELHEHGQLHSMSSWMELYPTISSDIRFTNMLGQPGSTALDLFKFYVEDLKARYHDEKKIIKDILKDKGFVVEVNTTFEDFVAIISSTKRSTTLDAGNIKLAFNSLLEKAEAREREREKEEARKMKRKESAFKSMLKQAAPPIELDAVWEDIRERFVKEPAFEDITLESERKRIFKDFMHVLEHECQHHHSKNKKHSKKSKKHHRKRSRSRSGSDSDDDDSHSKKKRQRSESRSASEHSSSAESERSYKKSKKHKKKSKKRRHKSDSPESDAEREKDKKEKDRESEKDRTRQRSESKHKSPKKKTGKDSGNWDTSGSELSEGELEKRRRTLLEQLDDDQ

log2 fold change, inactive:
PIP4P2 (UniProt Q8N4L2) 0.115
PSMC4 (UniProt P43686) -0.008
PPM1G (UniProt O15355) 0.094
PSMC5 (UniProt P62195) 0.005
PRPF40A (UniProt O75400) 0.057
PTP4A2 (UniProt Q12974) -0.019
PRKACA (UniProt P17612) 0.007
PCID2 (UniProt Q5JVF3) 0.014
PISD (UniProt Q9UG56) -0.009
PITRM1 isoform 2 (UniProt Q5JRX3) -0.103
POLR2C (UniProt P19387) 0.138
PCGF2 (UniProt P35227) 0
PSMD7 (UniProt P51665) 0.064
PRPF3 (UniProt O43395) -0.08
